From PubChem
Only some compounds are listed: those with a hit (about 8.2% of all), similar ones and a draw of the others.
KB-3-1 tox = qHTS assay for MDR1-selective chemotherapeutics: Primary screen using the parental adenocarcinoma cell KB-3-1 | KB-3-1 viability, CellTiter-Glo ATP luminescence, 72 h | Potency, µM (titrated, usually from 46.1 µM), usual class: cytotoxic | actives 1.4% (n = 400,000) | AID 1347075, 2019; also: % is scaled to controls: 0 for no effect and ±100 for the full control effect; nearly all actives have a fitted effect of over 60% in size
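Cytotoxicity measured as CellTiter-Glo luminescence after 72 h at 37 C. Compound titrations were pinned onto drug-naive KB-3-1 parental adenocarcinoma cells grown in DMEM with 10% FBS, and normalized data fitted to concentration-response curves.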
SW480 rerep = A quantitative high throughput screen for small molecules that induce DNA re-replication in SW480 colon adenocarcinoma cells; actives 1.8% (n = 340,000); Potency, µM (titrated, usually from 46.1 µM), for inactives: top-dose re-replication activation, actives largely listed as activators; SW480 DNA re-replication, Hoechst DNA content imaging, 48 h; also: % of control where 0% means no effect; nearly all actives have a fitted effect of over 55% in size
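SW480 cells exposed to compounds for 48 hr at 37 C, 5% CO2, then Hoechst-stained 40 min. Nuclear DNA content imaged by fluorescence scanning (405 nm excitation, 500-530 nm emission); re-replication scored as increased high-intensity nuclei.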
ELG1 DNA repair = qHTS screen for small molecules that inhibit ELG1-dependent DNA repair in human embryonic kidney (HEK293T) cells expressing luciferase-tagged ELG1; HEK293T ELG1-luciferase reporter, luminescence, 16 h; DNA damage induced by 5-fluorouridine; actives 2.3% (n = 330,000); Potency, µM (highest dose often 46.1 µM), for inactives: at the top dose activity change, negative = inhibition, actives largely listed as inhibitors; AID 504467, 2011; also: % is scaled to controls: 0 for no effect and ±100 for the full control effect; nearly all actives have a fitted effect of over 55% in size
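5-Fluorouridine DNA damage + compound/DMSO, 2,000 cells/well, 16 h, 37 °C/5% CO2. ONE-Glo, 30 min RT, luminescence. Readout = decrease in reporter signal.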
KB-V1 cytotox = qHTS assay for MDR1-selective chemotherapeutics: Primary screen using the drug-selected MDR subline cells KB-V1 | Potency, µM (top dose mostly 46.1 µM), hits mostly cytotoxic | KB-V1 MDR cells viability, CellTiter-Glo, 72 h | actives 3.4% (n = 400,000); also: % is scaled to controls: 0 for no effect and ±100 for the full control effect; nearly all actives have a fitted effect of over 60% in size
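Drug-selected KB-V1 cells, grown in DMEM lacking phenol red with 10% FBS, receive compound titrations; after three days at 37 degrees C, surviving cell ATP is quantified by CellTiter-Glo luminescence and responses normalized and curve-fitted.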
MCF10A rereplic = A quantitative high throughput screen for small molecules that induce DNA re-replication in MCF 10a normal breast cells; MCF 10A DNA re-replication, Hoechst nuclear intensity, 48 h; Potency, µM (titrated, usually from 46.1 µM), inactives show top-dose activity, positive = re-replication, actives largely listed as activators; actives 2.9% (n = 350,000); AID 624296, 2012; also: % of control where 0% means no effect; nearly all actives have a fitted effect of over 50% in size
* marks the source's active call; other numbers are inactive results; i = inactive; ? = inconclusive; nt = not tested or not shown; [ ] = another dose, or the depositor's remark. Calls follow the shape of the dose curve; as a rule, active = well fitted curve in the direction sought with a large enough effect; inconclusive = small, poorly fitted or top-dose-only effect, or another doubt; inactive = no such curve, though single readings can be large; an effect the other way counts as inactive or inconclusive. Potency is read from the fitted curve at half-maximal effect.

SMILES	KB-3-1 tox	SW480 rerep	ELG1 DNA repair	KB-V1 cytotox	MCF10A rereplic
COc1ccc(N2CCN(Cc3nc4c(c(=O)[nH]c(=O)n4C)n3CCCc3ccccc3)CC2)cc1	i	?	8.9µM*	?	-4%
O=C(NCC1CCCO1)c1cc2ccccc2cc1O (centres undefined)	i	-1%	?	i	1%
CCOC(=O)c1sc2nc(-c3ccco3)c3c(c2c1N)CC(C)(C)OC3	i	125%	?	12µM*	23µM*
Cc1ccnc(NC(=S)N2CCN(c3ccc(O)cc3)CC2)c1	i	nt	nt	i	nt
Cn1c(=O)c2c(c3ccccc31)OC(=O)CC2c1ccc(C(F)(F)F)cc1 (centres undefined)	i	nt	nt	i	nt
CCc1ccc(-c2nc(CN3CCCC(C(=O)NCc4ccc(C)cc4)C3)c(C)o2)cc1 (centres undefined)	i	nt	nt	i	nt
COc1cc(-c2nnc(COC(=O)CSc3cc(C)c4ccccc4n3)o2)cc(OC)c1OC	i	0%	?	i	3%
CSc1ncc2c(n1)-c1ccccc1N(Cc1ccccc1C)S2(=O)=O	i	nt	nt	i	nt
O=C(Nc1ccc2ccccc2c1)c1cccnc1	i	-1%	?	i	1%
COc1cc(/C=N/N=C(/C(=O)c2ccccc2)c2ccccc2)cc(OC)c1O	i	3%	?	9.2µM*	?
CCOC(=O)N1CCC(NC(=O)c2cc(S(=O)(=O)N3CCOCC3)ccc2F)CC1	i	-4%	-3%	i	-3%
O/N=C/c1ccc(OCc2ccccc2)c(Cl)c1	?	6%	?	?	4%
Cn1c(=O)c2c(nc(NCCCO)n2Cc2cccc(Br)c2)n(C)c1=O	i	0%	-14%	i	3%
O=C(N/N=C/c1ccc2c(c1)OCO2)c1cccc(NC(=O)c2ccccc2Cl)c1	?	?	?	i	19%
COc1ccccc1NC(=O)CSC1=NCCN1	i	-692%	?	i	-57%
COc1ccccc1N1CCN(C(=O)CSc2nc3ccccc3c(=O)n2CC2CCCO2)CC1 (centres undefined)	i	-2%	23µM*	?	0%
O=C(NCC1CCCO1)c1cc2n(n1)C(C(F)(F)F)CC(c1ccc(F)cc1)N2 (centres undefined)	i	-5%	-3%	21µM*	11%
COc1cc(C(=O)NNC(=S)NC(=O)c2ccc3c(c2)OCO3)cc(OC)c1OC	?	?	?	i	?
CC(C)N(C(=O)CSc1ccc(S(=O)(=O)N2CCCCC2)cn1)c1ccccc1	?	-10%	?	i	5.8µM*
Cc1ccc(C(=O)OCC(=O)c2ccc(Br)cc2)cc1S(=O)(=O)N1CCOCC1	i	-1%	nt	i	1%
CCN(CC)S(=O)(=O)c1ccc(C(=O)NNc2nc(-c3ccccc3)c3cc(Br)ccc3n2)cc1	i	0%	23µM*	?	12%
O=C(Nc1ccncc1)C1CCN(S(=O)(=O)c2cccc(C(F)(F)F)c2)CC1	i	-10%	1%	i	?
CCCCn1c(OC(=S)N(CC)CC)cc(C)nc1=S	i	nt	nt	i	nt
CCOc1ccccc1NC(=O)c1cnn2c(C(F)F)cc(-c3ccccc3)nc12	18µM*	nt	nt	i	nt
COc1cccc(CNC(=O)C2CCCN(S(=O)(=O)c3cnc[nH]3)C2)c1 (centres undefined)	i	-1%	1%	i	19%
C/C(=N/NC(=O)c1ccc(C)s1)c1cccc(NC(=O)COc2ccc(Cl)cc2Cl)c1	i	?	?	i	9.2µM*
Cc1ccc(S(=O)(=O)N(Cc2cc3ccccc3[nH]c2=O)c2cccc(C)c2)cc1	i	4.1µM*	-4%	?	?
